PrPC surface inh = inhibitors of human cell surface prion protein PrPC, primary screen, cell-based, TR-FRET; actives 0.43% (n = 370,000); inhibition, % at 13.8 µM; TR-FRET read-out; Major prion protein (Homo sapiens), P04156; in the data active means inhibition above about 24%; further: 0% = median of the test wells and 100% = reference compound wells
PfHsp40 yeast = rescue of yeast from PfHsp40 toxicity, primary screen, S. cerevisiae, ATP luminescence. growth rescue, % at 12.5 µM. S. cerevisiae expressing PfHsp40, growth rescue. actives 0.68% (n = 340,000); in the data active means growth rescue above about 28%, passing the limit was not always enough;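 further: yeast W303a lacking pdr1 and pdr3 grown in galactose medium; growth measured after three days at 30 °C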
PrP 5UTR inh = inhibition of PrP 5' UTR reporter expression; cell-based PrP 5' UTR mRNA reporter, plate reader; AID 488862, 2010; inhibition, % (no concentration beside the values); actives 0.35% (n = 340,000); in the data active means inhibition above about 52%; further: 0 = median of the neutral control wells
GDH-TPI counter-1 = GDH-TPI coupling enzyme inhibitors, primary screen, artefact control for M. tuberculosis FBA inhibitor project, biochemical, absorbance, full deck. GDH-TPI coupled enzyme counterscreen, NADH absorbance. inhibition, % at 4.8 µM. actives 1.2% (n = 360,000); in the data active means inhibition above about 30%;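 further: 0% = DMSO wells and 100% = wells lacking the enzyme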
BJeLR viability = MLPCN primary cell-based screen for lethality selective to Ras in HRASV12 cells; BJeLR (HRASV12) viability, CellTiter-Glo ATP luminescence, 48 h; inhibition, % (concentration not given with the values); AID 1554, 2009; actives 0.17% (n = 300,000); in the data active means inhibition above about 50%
FBA Mtb inh = Mtb FBA enzyme inhibitors, primary screen, biochemical, fluorescence, strain H37Rv; Fructose-bisphosphate aldolase (Mycobacterium tuberculosis (strain ATCC 25618 / H37Rv)), …; purified M. tuberculosis FBA, fluorescence read-out; inhibition, % at 1 µM; actives 2.3% (n = 360,000); AID 588726, 2011;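 further: 0% = vehicle and 100% = reference inhibitor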
Target sequence (P9WQA3 whole entry, looked up): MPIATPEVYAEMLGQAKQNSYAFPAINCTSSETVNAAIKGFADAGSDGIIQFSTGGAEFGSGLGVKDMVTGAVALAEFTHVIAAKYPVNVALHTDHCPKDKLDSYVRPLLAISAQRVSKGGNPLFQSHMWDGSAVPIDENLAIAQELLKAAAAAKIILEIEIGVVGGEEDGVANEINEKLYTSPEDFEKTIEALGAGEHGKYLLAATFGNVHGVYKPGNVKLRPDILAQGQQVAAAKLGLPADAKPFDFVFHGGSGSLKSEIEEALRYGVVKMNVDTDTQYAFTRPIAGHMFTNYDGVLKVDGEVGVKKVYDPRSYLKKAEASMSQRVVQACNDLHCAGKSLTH
Mtb FBA inh conf = M. tuberculosis aldolase blockers, biochemical, fluorescence, strain H37Rv, confirmation. purified M. tuberculosis FBA, fluorescence read-out. shares compounds with FBA Mtb inh. actives 78% (n = 5,600). inhibition, % at 1 µM;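 further: 0% = vehicle wells and 100% = reference inhibitor wells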
GDH-TPI counter-2 = GDH-TPI coupling enzyme inhibitors, artefact control for M. tuberculosis FBA inhibitor project, biochemical, fluorescence, high throughput | GDH-TPI coupled enzyme counterscreen | AID 652141, 2013 | shares compounds with FBA Mtb inh | inhibition, % at 1 µM | actives 81% (n = 5,600); in the data active means inhibition above about 10%
GDH-TPI DR = GDH-TPI coupling enzyme inhibitors, dose response, artefact control for M. tuberculosis FBA inhibitor project, biochemical, fluorescence, IC50; shares compounds with FBA Mtb inh; GDH-TPI coupled enzyme assay, artifact counterscreen; IC50, µM; actives 79% (n = 170); call rule not given here
Numbers without * were called inactive; ? = inconclusive; nt = no result shown; + = active, no number. In the library only some 4.5% were active in any assay of this set; here they are far more common. Unless noted, no stated cut-off is given here; in the data, active means inhibition above about 27%; inactive means the rest.

SMILES	PrPC surface inh	PfHsp40 yeast	PrP 5UTR inh	GDH-TPI counter-1	BJeLR viability	FBA Mtb inh	Mtb FBA inh conf	GDH-TPI counter-2	others
O=C(COc1ccc2ccc(=O)oc2c1)Nc1ccc(N2CCCCC2)cc1	-3	1	-28	3	nt	41*	+	152*
COc1ccc2[nH]c3c(N4CCN(Cc5ccc6c(c5)OCO6)CC4)ncnc3c2c1	-1	1	-3	17	0	35*	79*	53*
O=C(N/N=C/c1ccc[nH]1)c1ccncc1	-2	0	-10	21	6	3	nt	nt
COC(=O)[C@]12C[C@H](CC(=O)NCCCCc3ccccc3)C(=O)N(CCc3ccc(OC)c(OC)c3)C1=C[C@H](C(C)(C)C)O[C@@H]2C	-7	nt	nt	nt	nt	nt	nt	nt
Cc1ccc(-c2cc(-c3ccc(C)o3)nc(N)c2C#N)cc1	-12	0	7	12	4	19	nt	nt
CCOC(=O)c1c(NC(=O)c2ccco2)n(C2CCCCC2)c2nc3ccccc3nc12	9	1	-4	15	2	63*	14	9	GDH-TPI DR=2.9*
CCOC(=O)Nc1ccc2c3c(cccc13)-c1ccccc1-2	13	0	-35	13	nt	57*	70*	61*
COc1ccc(N2CCCN(CC(=O)Nc3ccc(Cl)c(Cl)c3)CC2)cc1	4	nt	nt	nt	nt	nt	nt	nt
CCOc1ccc(-n2nc3ccc(N)cc3n2)cc1	6	-2	21	16	0	74*	14	1	GDH-TPI DR=1.1*
CCN1CCN(c2oc(-c3ccc(OC)cc3)nc2C#N)CC1	-4	-1	-2	26	6	32*	143*	119*
CCCCNC(=O)C[C@H]1C[C@@]2(C(=O)OC)C(=C[C@H](C3CCCC3)O[C@@H]2C)N(Cc2ccco2)C1=O	6	nt	nt	nt	nt	nt	nt	nt
COc1ccc2cc(C#N)c(NC(C)C)nc2c1	3	-2	-1	15	3	55*	2	4
Cn1c2ccccc2c2c(C(=O)N3CCC4(CC3)OCCO4)cn(C3CCCC3)c(=O)c21	-8	?	-2	8	-1	28*	58*	47*
CCOc1ccc2oc(C(=O)NCC(C)(C)CN(C)C)c(C)c2c1	-1	0	-14	12	12	44*	116*	86*
CN1CCN(C(=O)c2cc3c(ccc4ccccc43)oc2=O)CC1	-3	-1	-12	12	-7	54*	45*	31*
CN(c1c2c(nc3ncnn13)CCCC2)C1CCCCC1	12	nt	nt	nt	nt	nt	nt	nt
O=C(CC(=O)c1ccccc1)c1ccccc1	-5	-1	-72	24	nt	6	nt	nt
O=C(Nc1cccc2ccccc12)N1Cc2ccccc2-n2nncc2C1	3	nt	nt	7	nt	30*	133*	91*
CCn1cc(C2C(C(=O)Nc3cc(C)ccn3)=C(C)NC3=C2C(=O)CC(C)(C)C3)c(C)n1 (stereo not given)	-3	1	-7	8	7	52*	104*	85*
O=C(/C=C/c1ccccc1)NC(=S)Nc1ccccc1	-1	102*	-7	25	1	27*	6	-1
O=c1cc(CSc2nc3ccccc3c(=O)[nH]2)c2ccc(O)cc2o1	-2	-1	-21	21	4	28*	102*	75*
O=C(c1ccc(F)cc1F)N1CCC(Oc2cccnc2)CC1	7	nt	nt	nt	nt	nt	nt	nt
COC(=O)C1=C(SC)N(c2ccccc2)C(c2ccccc2)CC1=O (stereo not given)	6	0	-7	23	2	3	nt	nt
COc1cc2c(cc1O)C[C@H]1c3c(cc(O)c(OC)c3-2)CCN1C	-13	1	-8	4	nt	47*	32*	23*
C#CCn1c(=NC(=O)c2sc3ccccc3c2Cl)sc2cc(S(N)(=O)=O)ccc21	-4	0	-1	42*	4	39*	+	+
SMILES	PrPC surface inh	PfHsp40 yeast	PrP 5UTR inh	GDH-TPI counter-1	BJeLR viability	FBA Mtb inh	Mtb FBA inh conf	GDH-TPI counter-2	others
O=C(OCc1cn(Cc2c(F)cccc2F)nn1)N1CCCC1	-4	nt	nt	nt	nt	nt	nt	nt
CC(=O)NC(=S)Nc1ccc(-c2nc3ccc(C)cc3s2)cc1	7	-1	-65	5	-6	6	nt	nt
COc1ccc(C(=O)CCN2CCN(c3ccc(OC)cc3)CC2)cc1	-3	0	5	-2	-5	5	nt	nt
N#Cc1c(-c2ccccc2)[nH]c(=O)[nH]c1=O	-6	0	5	5	4	0	nt	nt
C/C(=N\Nc1nc2ccccc2s1)c1ccc2c(c1)OCO2	-2	-1	-36	14	-6	0	nt	nt
CN1[C@@H](Cc2ccccc2)COc2cccc(F)c2S1(=O)=O	-12	nt	nt	nt	nt	nt	nt	nt
O=C(c1ccccc1)c1cc([N+](=O)[O-])ccc1N1CCOCC1	-16	-1	-2	15	50	-6	nt	nt
N#Cc1ccc(-c2ccc(OCC(O)CN3CCOCC3)cc2)cc1 (stereo not given)	11	17	-19	-5	3	40*	4	-1
CCN(CC)c1nc2cc(OC)ccc2cc1C#N	-7	0	-4	17	-3	32*	50*	35*
CC(=O)c1ccc(N=C2SCCCN2C(=O)C2CCCC2)cc1	-2	0	0	9	6	2	nt	nt
